# Measured values from PubChem BioAssay (NCI).
# Compounds without any hit were thinned out: in the full panel of roughly 83,000, 20% have a hit.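 Values shown are percent growth following 48 h exposure of cells in 96-well plates to a single concentration of compound; below 10 was considered active.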 Unmarked numbers belong to inactive results. Calls of active or inactive are those of the source.
# Experiments:
# Experiment in all cases: NCI-60 one-dose screen, 48 h (100 = growth as untreated, 0 = no growth, -100 = all killed)
# Details in all cases: 10 µM unless noted
# [1] = tested on: NCI-H23 lung
# [2] = tested on: NCI-H226 lung
# [3] = tested on: NCI-H322M lung
# [4] = tested on: HOP-62 NSCLC
# [5] = tested on: NCI-H460 lung
# [6] = tested on: HOP-92 NSCLC
# [7] = tested on: NCI-H522 lung
# [8] = tested on: A549/ATCC NSCLC
# [9] = tested on: 786-0 renal
# [10] = tested on: COLO 205 colon
# [11] = tested on: DU-145 prostate
# [12] = tested on: K-562 leukemia
# [13] = tested on: MALME-3M melanoma
# [14] = tested on: MDA-MB-231 breast
# [15] = tested on: RXF 393 renal
# [16] = tested on: SF-268 CNS
# [17] = tested on: SF-295 CNS
# [18] = tested on: SF-539 CNS
# [19] = tested on: UACC-257 melanoma
# [20] = tested on: M14 melanoma
SMILES,growth [1],growth [2],growth [3],growth [4],growth [5],growth [6],growth [7],growth [8],growth [9],growth [10],growth [11],growth [12],growth [13],growth [14],growth [15],growth [16],growth [17],growth [18],growth [19],growth [20]
CSc1nc(-c2cccc(NC(=O)CCl)c2)c(C#N)c(=O)n1C,49.1%,89.2%,107%,98.7%,93.3%,42.7%,-73.7% (active),86.3%,53%,-20.2% (active),77.3%,11.4%,-72.6% (active),65.9%,63.9%,61.5%,98.7%,38.6%,63.5%,56.8%
COc1cc(-c2nc3ccccc3[nH]2)ccc1OCc1nnc(-c2ccc(CC(C)C)cc2)o1,91.1%,87.7%,93.8%,93.4%,98.8%,79.7%,93.5%,84.2%,93.7%,101%,94%,76%,89.9%,93.4%,71.2%,99.9%,99.3%,105%,104%,98.3%
CNC(=O)c1cc(Oc2ccc(NC(=O)Nc3ccc(Cl)c(OC(F)(F)F)c3)c(F)c2)ccn1,7.09% (active),31.5%,71.7%,39%,37.4%,28.9%,5.56% (active),24.7%,58%,6.8% (active),56.7%,6.83% (active),1.66% (active),35.3%,82.3%,45.2%,21.3%,50.6%,1.86% (active),4.35% (active)
Cc1ccc(NC(=O)C2CCC(CN3CCN(C)CC3)CC2)cc1Nc1nccc(-c2cccnc2)n1 (stereo not given),96.1%,99.8%,95.9%,105%,101%,85.5%,129%,114%,98.7%,94.4%,100%,58.3%,104%,101%,96%,100%,101%,63.4%,115%,98.8%
CNC(=O)c1cc(Oc2ccc(NC(=O)Nc3ccc(Cl)c(SC)c3)c(F)c2)ccn1,29.7%,40.4%,74.5%,62.1%,58.2%,48.8%,17.5%,39.9%,88.5%,24.4%,72.1%,18.1%,27.5%,50.1%,85.9%,50.6%,34%,47.3%,28.1%,29.7%
O=C(/C=C/c1cccc(Cl)c1)c1ccc(O)c(CN2CCN(c3cc4c(cc3F)c(=O)c(C(=O)O)cn4C3CC3)CC2)c1,56.4%,62%,37.8%,37.2%,44%,21.8%,17.3%,25.8%,33.6%,136%,34.6%,20.4%,44.1%,70.5%,39.5%,36.9%,43.5%,40.9%,80.5%,43%
Cc1ccc2c(C(C[N+](=O)[O-])c3ccccc3)c(-c3ccccc3)[nH]c2c1 (stereo not given),39.4% [9.5 µM],35.3% [9.5 µM],41.7% [9.5 µM],20.2% [9.5 µM],12.2% [9.5 µM],25.8% [9.5 µM],-37.8% [9.5 µM] (active),28.6% [9.5 µM],30.8% [9.5 µM],9.02% [9.5 µM] (active),30.3% [9.5 µM],10.9% [9.5 µM],44.7% [9.5 µM],37.2% [9.5 µM],5.65% [9.5 µM] (active),35.2% [9.5 µM],9.43% [9.5 µM] (active),8.82% [9.5 µM] (active),27.6% [9.5 µM],22.3% [9.5 µM]
COc1cccc(/C=C2\Oc3cc(OCCN4CCCC4)ccc3C2=O)c1,92.2%,99.2%,92.7%,96.3%,93.8%,69.6%,94.5%,99%,95.8%,93.8%,98.5%,-26.9% (active),104%,96.3%,97.5%,91.8%,105%,88.9%,111%,98.7%
O=C1CSC(=S)N1CCc1ccc(O)cc1,95%,108%,98.1%,85.2%,99%,66.9%,46.8%,96.7%,40%,106%,33.5%,58.2%,85.3%,91.3%,95.9%,86.2%,97.5%,85.2%,92%,87.9%
O=C1/C(=C/c2ccc3c(c2)OCO3)SC(=S)N1CCc1ccc(O)cc1,94.1%,102%,97.3%,102%,102%,72%,48.2%,93.5%,75.2%,116%,52.3%,95.8%,89.5%,91.2%,111%,95.2%,99.5%,91.8%,99.7%,94.4%
CNc1ccc(-c2cc(=O)oc3ccc(Cl)cc23)cc1,18.5%,48.1%,54.4%,26.2%,6.78% (active),37.3%,-25.3% (active),10.1%,37.3%,-15.1% (active),18%,11%,110%,16.2%,43.1%,27.6%,18.1%,-2.97% (active),38%,25.4%
O=c1c2c3c(sc2nc(N/N=C/c2cn(-c4ccccc4)nc2-c2ccc(Cl)cc2)n1Cc1ccccc1)CCCC3,106%,102%,111%,98.5%,97.7%,74.2%,84.7%,83.6%,95.2%,109%,116%,3.49% (active),115%,113%,118%,91.8%,62.2%,95.9%,92%,98.1%
Cn1cccc1-c1nc2c3c(ccc2[nH]1)C(=O)c1ccccc1C3=O,85.3%,86.2%,81.8%,102%,87.2%,89%,73.6%,87.9%,103%,120%,101%,73.8%,90.5%,88.6%,93%,97.8%,97.9%,90.7%,94.3%,99.7%
Cc1nc2c3c(-c4ccccc4)c(-c4ccccc4)oc3ncn2n1,93.1%,92.2%,102%,90.7%,98%,81.7%,80.8%,101%,99.1%,110%,104%,94.3%,109%,83.3%,99.6%,94%,92.7%,90.2%,106%,102%
O=C1CC(=NCC(=O)n2c(-c3ccccc3)nc3ccccc32)NN1,91.8%,90.2%,103%,89%,100%,99.5%,84.5%,114%,107%,111%,115%,111%,111%,90.1%,110%,102%,101%,99.4%,120%,104%
